# Reference: PubChem BioAssay AID1159606 (Sanford-Burnham Center for Chemical Genomics, 2016)
# The campaign covered roughly 360,000 compounds. About 7,300 (2%) were called active. The list comes from a sample in which actives are over-represented; it also holds similar structures and randomly drawn compounds. Unmarked numbers belong to inactive results. No stated cut-off is given here; in the data, active means inhibition above about 50%; inactive means the rest.
# Experiment: blockers of TWEAK-induced Fn14 reporter activity – luciferase reporter cells, uHTS, primary screen (AID 1159606)
# Settings: TWEAK-stimulated Fn14 reporter cells, luciferase luminescence, 8 h; at 10 µM; active compounds read high
row,SMILES,inhibition
1,OCCC#Cc1ccc(N2C(c3ccsc3)=Cc3ccc(F)cc3C2c2c[nH]c3ccccc23)cc1 (stereo not drawn),11.2%
2,CCCCN1C(=O)c2ccc(C(=O)Nc3ccc(S(=O)(=O)N(C)C)cc3)cc2C1=O,33.8%
3,CC(=O)c1cccc(NC(=O)C2CCN(C(=O)c3ccccc3Cl)CC2)c1,-5.45%
4,CN(C)c1ccnc2sc3c(=O)n(Cc4ccccc4)cnc3c12,69.3% (active)
5,CC(C)Oc1ccc(Cc2n[nH]c(=S)n2Cc2ccccc2)cc1Cl,92.2% (active)
6,Cc1cc(C)cc(NC(=O)N2CCC(NC(=O)c3ccc(F)cc3)CC2)c1,-39.6%
7,COc1ccc(NC(=O)/C(Cl)=C(/Cl)S(=O)Cc2ccc(C)cc2)cn1 (stereo not drawn),97.5% (active)
8,Cc1ccc(Cn2cc(C(=O)NN)c(=O)c3ccc(F)cc32)cc1,-2.98%
9,CCN(CC(=O)NC1CCS(=O)(=O)C1)c1nc(-c2cccnc2)nc2ccccc12 (stereo not drawn),0.56%
10,O=C(c1c(Cl)cccc1Cl)N1CCN(c2cccc3[nH]ccc23)CC1,-30.3%
11,CCOc1ccc(CN2CCN(CCCc3ccccc3)C(CCO)C2)cc1 (stereo not drawn),1.65%
12,Cn1c(=O)oc2cc(S(=O)(=O)N3CCC(C(=O)Nc4ccc(OC(F)(F)F)cc4)CC3)ccc21,-4.22%
13,CCC(C)N1C(=O)S/C(=C/c2ccc(Sc3nc4ccccc4[nH]3)o2)C1=O (stereo not drawn),69.5% (active)
14,CC(C)(C)OC(=O)NCCCCCC(=O)N/N=C/c1coc2ccccc2c1=O,-1.48%
15,CN(c1ccc(OCC(=O)OCC(=O)Nc2cccc([N+](=O)[O-])c2)cc1)S(=O)(=O)c1ccc(F)cc1,-9.04%
16,C=CCN(CC=C)C(=O)CN1C(=O)c2ccccc2C1=O,15.1%
17,Cc1cccc(CCNC(=O)Cn2ncc3c([nH]c4ccc(C)cc43)c2=O)c1,-15.4%
18,O=C(OCc1nnc(-c2ccccc2)o1)c1cc(=O)[nH]c2ccccc12,-0.55%
19,COc1ccc(N2C(=O)CCC(C(=O)Nc3ccccn3)C2c2ccc(OC)c(OC)c2)cc1 (stereo not drawn),2.83%
20,CCC1CCCCN1C(=O)CSc1nc2c(c(=O)n1C)SC(C)C2 (stereo not drawn),4.38%
21,O=c1c2c(nc3cc(-c4cccc(Cl)c4)[nH]n13)CCCC2,75.5% (active)
22,COc1cc(N2C(=O)c3ccccc3C2=O)c(Cl)cc1C(=O)OCC(=O)N1CCOCC1,16.7%
23,Cc1ccc(F)cc1S(=O)(=O)Nc1cccc(C(=O)N2CCCC(C(N)=O)C2)c1 (stereo not drawn),-7.05%
24,CCC(C)NC(=O)CN(C1CCCCC1)S(C)(=O)=O (stereo not drawn),5.8%

row,SMILES,inhibition
1,Nc1ccc(C(=O)N2CCN(S(=O)(=O)c3ccc(Cl)cc3)CC2)cc1[N+](=O)[O-],-5.64%
2,CC(C)CN(C(=O)c1cccc(S(=O)(=O)N2CCCCC2)c1)C1CCS(=O)(=O)C1 (stereo not drawn),-4.27%
3,CCc1ccc(C(CNc2nc(C(F)(F)F)nc3ccccc23)N(C)C)cc1 (stereo not drawn),9.86%
4,O=C(Nc1cccc(S(=O)(=O)Nc2ccc(Cl)cc2)c1)c1ccc2c(c1)OCCO2,78.2% (active)
5,O=C(Nc1nccs1)C1CCN(S(=O)(=O)c2ccc(Cl)c(C(F)(F)F)c2)CC1,73.5% (active)
6,CCc1nc2ccc(C(=O)Nc3ccc(OC)c(OC)c3)cn2c1N(C)C(=O)c1cccc(OC)c1,-18.4%
7,COc1cccc2sc(Nc3nc(C)c(C(C)=O)s3)nc12,94.3% (active)
8,O=C(NNC(=O)c1ccc(-n2cncn2)c([N+](=O)[O-])c1)c1ccccc1,2.77%
9,CC(C)(C)c1ccc(C(=O)NCC(=O)OCN2C(=O)c3ccccc3C2=O)cc1,-8.88%
10,COc1cc2[nH]c(=S)n(Cc3ccc(F)cc3)c(=O)c2cc1OC,-27%
11,Cc1nc(SC(C)C)[nH]c(=O)c1Cc1ccccc1,3.45%
12,CCOC(=O)N1CCN(C(c2ccnc3ccccc23)c2nnnn2-c2c(C)cccc2C)CC1 (stereo not drawn),8.32%
13,O=S(=O)([N-]c1nc2ccccc2nc1-[n+]1ccc(Cc2ccccc2)cc1)c1ccc(Br)s1,101% (active)
14,COc1ccc2cc(CCl)c(Cl)nc2c1,3.18%
15,S=c1[nH]nc2c3c4c(sc3ncn12)CCCC4,3.72%
16,CC1CN(c2cc(=O)n(Cc3ccc(F)cc3)c(=O)[nH]2)CC(C)O1 (stereo not drawn),-5.29%
17,CN(C)S(=O)(=O)c1ccc(N2CCCC2)c(C(=O)Nc2cccc(F)c2)c1,0.2%
18,CN(c1ccccc1)S(=O)(=O)c1cc(C(=O)N2CCN(c3ncccn3)CC2)ccc1Cl,-62.5%
19,O=C(CSc1nnc(-c2cnccn2)n1Cc1ccco1)c1ccc(Cl)c(Cl)c1,-5.31%
20,COC(=O)c1ccccc1NC(=O)CSc1n[nH]c(-c2ccncc2)n1,-4.67%
21,Cc1oc2cc([N+](=O)[O-])c(O)c([N+](=O)[O-])c2c1C(=O)c1ccc(Br)cc1,20%
22,CC(CC(=O)O)C(=O)c1ccc(Cl)c([N+](=O)[O-])c1 (stereo not drawn),0.14%
23,CCCCCCCCN1C(=O)[C@H](CC(=O)NCc2cccc3ccccc23)C[C@@]2(C(=O)OC)CCCCC=C12,-1.79%
24,CC(CN1CCCCC1)OC(=O)c1ccccc1Cl (stereo not drawn),16.6%

row,SMILES,inhibition
1,COc1ccc(-n2ncc3c(N4CCCc5ccccc54)ncnc32)cc1,58.1% (active)
2,COc1cccc(/C=C(/CC(=O)Nc2ccc(N3CCOCC3)cc2)c2nc3ccccc3s2)c1,62.8% (active)
3,COc1cc2c(C(=O)N3CCN(C)CC3)c(CSc3ccccc3)n(C)c2cc1Br,0.16%
4,CCOC(=O)c1c(-c2ccccc2)csc1NC(=S)NC(=O)c1ccccc1,57.9% (active)
5,Cc1cc(=O)oc(C)c1C(=O)Nc1cnc2ccccc2c1,1.75%
6,COc1cc(C(O)c2nc(-c3cccc(C(=O)O)c3)cs2)ccc1F (stereo not drawn),-19.5%
7,Cc1cc(Cl)c(S(=O)(=O)NCC2CCCO2)cc1OCC(N)=O (stereo not drawn),3.22%
8,COc1cccc(NC(=O)CC(c2ccc(OC(C)C)cc2)c2ccccc2OC)c1 (stereo not drawn),-21.3%
9,COc1cc(/C=N/Nc2ccc(C)cc2)cc(Br)c1O,4.13%
10,O=C(COC(=O)c1ccccn1)NNC(=O)c1ccc([N+](=O)[O-])cc1,-4.89%
11,Cc1nc(SCC(=O)c2ccccc2)c([N+](=O)[O-])[nH]1,9.51%
12,Cn1c(N2CCOCC2)c(C=O)c2ccccc21,-2.19%
13,O=c1oc2ccccc2cc1-c1csc(Nc2ccc(O)cc2)n1,82.7% (active)
14,N#CCC(=O)Nc1ccc(C(=O)OCC(=O)Nc2sc3c(c2C#N)CCCC3)cc1,-31.7%
15,CC1CCCCC1NC(=O)/C(C#N)=C/C=C/c1ccccc1[N+](=O)[O-] (stereo not drawn),84.9% (active)
16,Cc1nnc(NC(=O)CSc2nccn2-c2cccc(C)c2C)s1,12.7%
17,O=C(OCC(=O)N1CCN(C(=O)c2ccco2)CC1)c1c(Cl)cccc1Cl,3.09%
18,Cc1ccccc1-n1nnc2c(=O)oc3ccccc3c21,-3.42%
19,CCCNCc1cc(OCC)c(OCC(=O)Nc2ccccc2)cc1Br,3.35%
20,Cn1c(SCC(=O)Nc2ccc(N3CCOCC3)cc2)nnc1C(F)(F)F,-2.56%
21,CC1CCCC(C)N1C(=O)COC(=O)c1ccccc1C(=O)c1ccccc1 (stereo not drawn),3.29%
22,O=C(O)CSCc1ccc(C(=O)O)o1,-3.63%
23,CC1(C(=O)NS(=O)(=O)c2ccc3ccccc3c2)CCN1C(=O)C1(c2ccc(Cl)cc2)CCC1 (stereo not drawn),17.7%
24,O=C(Nc1cc(C(F)(F)F)ccc1Cl)c1cc2nc3c(c(C(F)(F)F)n2n1)CCCC3,76.7% (active)

row,SMILES,inhibition
1,COc1cccc(/C=C/c2ccc3ccccc3n2)c1OC(C)=O,86.8% (active)
2,CN1c2ccc([N+](=O)[O-])cc2C(C)(C)C12C=Cc1cc(C(=O)O)ccc1O2 (stereo not drawn),0.62%
3,O=C(/C=C/[C@H]1O[C@@H](n2cnc3c(NC(=O)c4ccccc4)ncnc32)[C@H](O)[C@@H]1O)NCc1ccccc1,-7.74%
4,CC(=O)Nc1cccc(C(=O)OCC(=O)c2ccc3c(c2)OCO3)c1,81.9% (active)
5,COc1ccccc1/C=C/C=N/n1c(-c2ccc(Cl)cc2Cl)n[nH]c1=S,-13.9%
6,CCOc1ccc(NC(=O)C2CCCN(C(=O)Nc3ccccc3)C2)cc1 (stereo not drawn),-2.21%
7,O=C(Nc1ccc2c(c1)OCCO2)C1CCCN(c2ncccn2)C1 (stereo not drawn),67.2% (active)
8,Cc1ccc(Cl)cc1N1CCN(C(=O)c2cccc3c(=O)c(C)c(-c4ccccc4)oc23)CC1,40.6%
9,COc1ccc(CN2C(=O)C(CC(=O)NC3CCCCC3)CC(C(=O)N3CCOCC3)=C2C)cc1 (stereo not drawn),-7.48%
10,CCN1CCN(c2sc(S(C)(=O)=O)nc2S(=O)(=O)c2ccc(Cl)cc2)CC1,31.6%
11,CCC1OC(C2CC2)CC2=C1C(=O)OC(C)(C)O2 (stereo not drawn),6.62%
12,CC(C)(C)n1ncc2c(=O)n(Cc3c(Cl)cccc3Br)cnc21,3.93%
13,Cc1nnsc1C(=O)NCc1c(F)cccc1Cl,21.4%
14,c1ccc(-c2cc3c(NCC4COc5ccccc5O4)ncnc3s2)cc1 (stereo not drawn),77.3% (active)
15,CCCCc1c(-c2ccc(Cl)cc2)ncn1CCc1ccccc1OC,26.6%
16,COc1ccc(NC(=O)C(Br)C(C)C)cc1 (stereo not drawn),-6.35%
17,CCCCn1nnnc1C1(C)CCC(=O)N1Cc1ccc(OC)c(OC)c1 (stereo not drawn),2.84%
18,Nc1[nH]c(C(=O)c2ccccc2)c(-c2ccc(Br)cc2)c1C(=O)NC1CC1,-5.57%
19,CC(=O)N1c2ccc(S(=O)(=O)N3CCC(C(=O)N4CCN(c5ccccc5)CC4)CC3)cc2CC1C (stereo not drawn),-8.65%
20,O=C(Cc1ncc(C(F)(F)F)cc1Cl)Nc1cccc(Br)c1,6.6%
21,CC(=NC1CCN(Cc2ccccc2)CC1)c1c(O)[nH]c(=O)[nH]c1=O,0.57%
